Screens deposited in PubChem BioAssay by National Center for Advancing Translational Sciences (NCATS).
HCV inh: HCV inhibition; Huh7.5.1 HCVcc-Cre infection, luciferase reporter, 44 h; AID 651820; Potency, µM (top dose mostly 41.8 µM), for the others: at the top dose activity change, negative = inhibition, most hits filed as inhibitors; actives 3.4% (n = 340,000); active = well fitted inhibition curve with a large enough effect; inconclusive = small, poorly fitted or top-dose-only effect, or another doubt; inactive = no such curve, though single readings can be large or run the other way; note: potency is the fitted concentration of half-maximal effect; % is set by controls: 0 for no effect and ±100 for the full control effect
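HCVcc-Cre virus at an moi near 0.5 was added right after compound to cells cultured 4 h from seeding (1,000 cells/well). Luciferase activity was determined 44 h later, 15 min after substrate addition at RT.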
Marburg entry inh: Marburg virus entry inhibition; Marburg virus pseudotyped entry inhibition, cell reporter; Potency, µM (doses to about 37.8 µM), inactives show top-dose activity change, negative = inhibition, hits mostly inhibitors; actives 1.8% (n = 300,000); AID 540276; calls by dose curve; tested in HEK293 cells; note: potency is the fitted concentration of half-maximal effect; % is set by controls: 0 for no effect and ±100 for the full control effect
SARS PLP yeast: SARS-CoV PLP inhibition in yeast. Potency, µM (series often up to 32.9 µM), without a hit: at the top dose activity, positive = growth rescue, actives largely listed as activators. S. cerevisiae expressing SARS-CoV PLpro, growth rescue. actives 0.19% (n = 330,000); calls by dose curve; note: potency is the fitted concentration of half-maximal effect; 0% is about no effect; nearly all actives have a fitted effect of over 55% in size
FMDV inh: foot and mouth disease virus antiviral activity. FMDV antiviral cell-based qHTS. Potency, µM (doses to about 57.9 µM), inactives show at the highest dose activity change, negative = inhibition, usual class: inhibitors. actives 1.2% (n = 410,000). AID 1159524; calls by dose curve; tested in HEK293T cells; note: read-out not given here; potency is the fitted concentration of half-maximal effect; % is set by controls: 0 for no effect and ±100 for the full control effect; nearly all actives have a fitted effect of over 45% in size
HCMV inh: blocks human cytomegalovirus replication. activity change, negative = inhibition, % at 57.5 µM. actives 4.5% (n = 410,000). HFF cells, HCMV-luciferase reporter, 72 h; stronger effect = lower value. AID 1259415; in the data active = activity change below about -60%; inconclusive = no clear call, values can overlap the other calls; inactive = above about -39%; note: % is set by controls: 0 for no effect and ±100 for the full control effect
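Inhibition of viral replication was scored as loss of reporter luminescence in HFFs infected with HCMV-luciferase (MOI 1 PFU/cell) for 72 h; compounds tested at 2 doses, normalized to buffer and Salinomycin controls.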
Lassa entry inh: Lassa virus entry inhibition; Lassa virus pseudotype entry inhibition, cell reporter; Potency, µM (top dose mostly 37.9 µM), for the others: top-dose activity change, negative = inhibition, usual class: inhibitors; actives 1.2% (n = 300,000); AID 540256; calls by dose curve; tested in HEK293 cells; note: potency is the fitted concentration of half-maximal effect; % is set by controls: 0 for no effect and ±100 for the full control effect; nearly all actives have a fitted effect of over 50% in size
Numbers without * were called inactive; ? = inconclusive; nt = not tested or not shown; ! = repeats disagree; [ ] = another dose, or the depositor's remark. Hits are enriched below; roughly 8% of the tested compounds scored in any of these assays.

SMILES | HCV inh | Marburg entry inh | SARS PLP yeast | FMDV inh | HCMV inh | Lassa entry inh
CCOc1ccc2nc3cc(N)ccc3c(N)c2c1 | nt | nt | nt | 3.3% | nt | nt
CCOC(=O)N1CCN([C@@H]2OC(=O)c3ccccc32)CC1 | nt | 23.5%[46.1 µM] | nt | nt | nt | nt
COc1ccc(-n2cc(CN3CCC(OC)CC3)c(-c3cccc(F)c3)n2)cc1 | 2.6% | ? | -1.7% | -24.2% | 7.0 | -16.4%[46.1 µM]
COc1ccc(C2SCC(=O)N2CCc2ccc(OC)c(OC)c2)cc1 (stereo not drawn) | 11.2µM* | nt | -3.4% | ? | -70.7* | nt
COCCN1C(=O)c2cc(C(=O)Nc3cccc(F)c3)ccc2C1Nc1cccc(F)c1 (stereo not drawn) | ? | -22.6% | -1.5% | -2.6% | -38.0 | ?
C=C(C)CSc1nc2sc3c(c2c(=O)n1-c1ccccc1)CCC(C)C3 (stereo not drawn) | nt | nt | nt | -19.5% | 23.9 | 2.7%[46.1 µM]
CCCOc1ccccc1/C=C1\SC(N)=NC1=O | 12.7% | 20.0%[46.1 µM] | ? | -10.3% | -63.5* | 3.8%[46.1 µM]
Cc1ccc(-n2nc(C)c(C(=O)Nc3cccc(C(=O)NC4CC4)c3)n2)c(C)c1 | 11.2µM* | nt | -5.3% | 28.2µM* | ? | nt
COc1ccc(OC)c2sc(NC(=O)c3ccc(S(=O)(=O)N4CCCC4)cc3)nc12 | nt | nt | nt | ? | -19.9 | 2.2%[46.1 µM]
Cc1n[nH]c(C)c1N1C(=O)c2cccc3c(Br)ccc(c23)C1=O | ? | -18.3% | -8.0% | -2.5% | -3.4 | ?
O=C(NC1CCSc2ccccc21)c1c(F)cccc1Cl (stereo not drawn) | -2.5% | -6.8%[46.1 µM] | -2.0% | -8.3% | -6.5 | -5.1%[46.1 µM]
CC1CCC(C(=O)NC(C(=O)OCC(=O)c2ccccc2)C(C)C)CC1 (stereo not drawn) | nt | -5.9%[46.1 µM] | nt | ? | -28.3 | -10.5%[46.1 µM]
CSc1ccc(-c2sc(Nc3cccc4ccccc34)n[n+]2-c2ccccc2)cc1 | 8.91µM* | nt | -3.6% | 10.4% | -15.3 | nt
CCC(C)n1c(=O)c2sccc2n2c(CCCC(=O)N3CCN(c4ccccc4)CC3)nnc12 (stereo not drawn) | nt | nt | nt | -23.8% | ? | -3.2%[46.1 µM]
COc1ccc(-c2nc3sc(CCNC(=O)C(=O)Nc4ccc(C)c(C)c4)c(C)n3n2)cc1 | nt | nt | nt | 18.3% | -5.2 | -4.7%[46.1 µM]
O=C(N/N=C/c1ccco1)C1CC1c1ccccc1 (stereo not drawn) | ? | 27.1% | 0.8% | 4.6% | -17.0 | 18.4µM*
O=C(c1ccc([N+](=O)[O-])cc1)N1c2ncnn2C2(CCCCC2)[C@@H]2CCCC[C@@H]21 | nt | 7.5%[46.1 µM] | nt | ? | 4.4 | 26.4%[46.1 µM]
Cc1cc(CNC(=O)c2cnn(-c3ncc4c(n3)-c3ccccc3CC4)c2C2CC2)on1 | nt | nt | nt | 25.4% | nt | nt
O=[N+]([O-])c1ccc(Cl)c2cccnc12 | 13.1% | ? | 2.7% | -22.1% | 10.1 | -27.4%[46.1 µM]
Cc1ccc2cc(NC(=O)c3ccccc3C)ccc2n1 | -5.5% | 18.4%[46.1 µM] | -1.5% | 35.0% | -99.8* | -16.7%[46.1 µM]
CCOc1ccc(CCNC(=O)c2cn(C)c3ccc(S(=O)(=O)N4CCCCCC4)cc3c2=O)cc1OCC | nt | ? | nt | 7.7% | 1.5 | 18.2%[46.1 µM]
Cc1c(NS(=O)(=O)c2ccc(Cl)c(C(=O)OCC(=O)NCc3ccco3)c2)c(=O)n(-c2ccccc2)n1C | -2.2% | 7.5% | 0.2% | 20.1% | 14.1 | ?
Cc1noc(/C=C/c2ccccn2)c1[N+](=O)[O-] | -6.4% | ? | -25.5% | -25.8% | -102.5* | ?
COc1ccc(Cl)cc1NC(=O)Cn1cc(S(=O)(=O)Cc2cccc(Cl)c2)c2ccccc21 | nt | nt | nt | 27.2% | ? | ?
O=C1OCC2=C1C(c1ccc(F)cc1)c1cc3c(cc1N2)OCCO3 (stereo not drawn) | 5.2% | -42.9%[46.1 µM] | 5.1% | -15.1% | -84.6* | ?
SMILES | HCV inh | Marburg entry inh | SARS PLP yeast | FMDV inh | HCMV inh | Lassa entry inh
O=C(COc1cccc(C(F)(F)F)c1)Nc1ccc(S(=O)(=O)N2CCCCC2)cc1 | 25.1µM* | -27.4%[46.1 µM] | nt | ? | -23.8 | ?
CCOC(=O)c1c(NC(NC(C)=O)C(Cl)(Cl)Cl)sc2c1CCCC2 (stereo not drawn) | 10µM* | ? | -77.1% | ? | ? | ?
C[C@H]1[C@@H]2O[C@H]2CCO[C@H]1c1cccc(Br)c1 | nt | -16.0%[14.2 µM] | nt | nt | nt | nt
Nc1ncn([C@@H]2O[C@H](CO)[C@@H](O)[C@H]2O)c(=O)n1 | -19.4% | ? | nt | 0.0% | ? | 4.11µM*
O=C1OCC2=C1C(c1ccc(F)cc1)c1cc3c(cc1N2)OCO3 (stereo not drawn) | ? | ? | -0.5% | ? | -92.9* | ?
CCc1ccccc1NC(=O)C1CCCN(c2ncnc3onc(C)c23)C1 (stereo not drawn) | nt | nt | nt | ? | -7.1 | 3.0%[46.1 µM]
CSc1cccc(NC(=O)CC(c2ccc(F)cc2)N2Cc3ccccc3C2=O)c1 (stereo not drawn) | nt | nt | nt | ? | -12.1 | -7.3%[46.1 µM]
Cc1cc(O)c(C(=O)/C=C/c2ccccc2O)c(=O)o1 | 4.5% | nt | -3.8% | ? | -8.5 | nt
Cc1ccc(/C=N/Nc2cn[nH]c(=O)n2)o1 | 19.9% | -9.7%[46.1 µM] | -0.2% | 24.4% | ? | 15.3%[46.1 µM]
Cc1ccccc1NC(=O)C(Cl)=C(Cl)Cl | ? | ? | -2.2% | ? | -77.9* | -21.9%[46.1 µM]
COc1nc(N)nc(NC(=O)c2cccs2)c1N=O | -4.7% | -16.8%[46.1 µM] | nt | ? | -77.6* | 10.4%
Cc1c(C(=O)N2CCCC2)sc2ncnc(NCCCN3CCOCC3)c12 | nt | nt | nt | -5.4% | nt | nt
O=C(Nc1ccc(-c2noc(CCc3ccccc3)n2)cc1)c1ccco1 | ? | ? | -34.2% | -31.6% | -87.8* | ?
Cc1ccc(C)c(C(=O)N(Cc2nc(-c3ccc(Cl)cc3)no2)C(C)C)c1 | 10µM* | nt | -26.5% | ? | -17.2 | nt
CCn1c(=O)c2cc(C(=O)NCCCN3CCN(c4ccc(F)cc4)CC3)sc2c2ccccc21 | nt | ? | nt | ? | 20.0 | 7.3%[46.1 µM]
CC(C)(CC(=O)NCc1ccc(Cl)cc1Cl)CC1=NS(=O)(=O)c2ccccc2N1 | nt | nt | nt | ? | -89.3* | ?
O=C(NCC1(N2CCCCC2)CCCCC1)c1ccc(-n2cc(NC(=O)c3cccnc3)cn2)cc1 | nt | nt | nt | -9.6% | nt | nt
CCc1ccccc1NC(=O)c1sc(-n2nc(C)c(Cc3ccc4c(c3)OCO4)c2C)nc1C | nt | 6.7%[46.1 µM] | nt | -21.3% | -11.8 | 1.5%[46.1 µM]
CC12CCC3c4ccc(OC(=O)N(CCCl)CCCl)cc4CCC3C1CCC2O (stereo not drawn) | ? | ? | nt | -29.7% | 8.8 | 5.62µM*
Cc1ccc(NC(=O)Cc2ccc(Cl)cc2)cc1S(=O)(=O)N1CCCCCC1 | 10µM* | nt | 3.2%[6.58 µM] | ? | -26.2 | nt
O=C(N/N=C/c1ccc2c(c1)OCO2)c1cc(-c2ccc(F)cc2)nc2ccccc12 | -24.8% | ? | 0.5% | 21.6% | 13.2 | 0.581µM*
COCCN(C(=O)Cc1cccs1)C(C(=O)NCc1ccc(OC)cc1)c1ccc(OC)cc1 (stereo not drawn) | 7.4% | 0.1% | -0.4% | nt | 25.2 | ?
N#Cc1nc(-c2cccs2)oc1NCc1ccc(Cl)cc1 | 10µM* | -3.2% | 5.7% | 11.6% | -33.0 | 0.7%
